Measured values taken from ChEMBL document CHEMBL3988442, “University of Dundee, Small-Polar-MMV Screening Library” (2021).
For some of these results: Measured potencies and affinities stand elsewhere.

How the values were obtained:
Set-up in all cases: scale not given: direction of the effect not stated beside the values
[1] = molecular target: Protein translocase subunit SecA (Escherichia coli (strain K12)) (UniProt P10408); experiment: Assay to Identify E. coli SecA ATPase Inhibitors; assay type: functional; conditions: 30 µM
Chain of Protein translocase subunit SecA (Escherichia coli (strain K12)) (P10408 whole entry): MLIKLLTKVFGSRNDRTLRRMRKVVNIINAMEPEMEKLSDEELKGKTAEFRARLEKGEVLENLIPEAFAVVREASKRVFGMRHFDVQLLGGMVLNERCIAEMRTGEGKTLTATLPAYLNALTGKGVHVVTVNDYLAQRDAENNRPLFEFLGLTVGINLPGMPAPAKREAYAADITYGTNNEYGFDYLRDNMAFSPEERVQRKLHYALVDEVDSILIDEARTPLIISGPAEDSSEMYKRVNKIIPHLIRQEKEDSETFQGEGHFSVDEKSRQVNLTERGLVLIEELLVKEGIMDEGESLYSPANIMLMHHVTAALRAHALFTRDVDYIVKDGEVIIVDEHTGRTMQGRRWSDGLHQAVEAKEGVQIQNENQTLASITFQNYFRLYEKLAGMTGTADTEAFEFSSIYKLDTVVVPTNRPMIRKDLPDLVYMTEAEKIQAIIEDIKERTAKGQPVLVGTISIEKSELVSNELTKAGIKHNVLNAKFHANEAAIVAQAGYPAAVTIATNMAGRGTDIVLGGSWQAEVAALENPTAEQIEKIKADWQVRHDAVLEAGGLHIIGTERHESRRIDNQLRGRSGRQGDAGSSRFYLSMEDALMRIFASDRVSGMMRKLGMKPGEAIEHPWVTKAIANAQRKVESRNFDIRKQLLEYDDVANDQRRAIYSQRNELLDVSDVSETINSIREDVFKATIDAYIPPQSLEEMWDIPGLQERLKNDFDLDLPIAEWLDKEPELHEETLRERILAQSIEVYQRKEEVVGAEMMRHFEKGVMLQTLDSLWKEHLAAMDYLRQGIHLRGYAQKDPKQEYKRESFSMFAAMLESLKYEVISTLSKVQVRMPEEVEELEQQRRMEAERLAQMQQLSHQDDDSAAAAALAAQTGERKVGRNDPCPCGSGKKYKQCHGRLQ

[2] = molecular target: T1, Ubiquitin-activating enzyme e1, putative (Leishmania donovani (strain BPK282A1)) (UniProt E9BSI1); experiment: Leishmania donovani Ubiquitin Activating Enzyme (LdE1); assay type: functional; conditions: 30 µM
T1 sequence (whole entry): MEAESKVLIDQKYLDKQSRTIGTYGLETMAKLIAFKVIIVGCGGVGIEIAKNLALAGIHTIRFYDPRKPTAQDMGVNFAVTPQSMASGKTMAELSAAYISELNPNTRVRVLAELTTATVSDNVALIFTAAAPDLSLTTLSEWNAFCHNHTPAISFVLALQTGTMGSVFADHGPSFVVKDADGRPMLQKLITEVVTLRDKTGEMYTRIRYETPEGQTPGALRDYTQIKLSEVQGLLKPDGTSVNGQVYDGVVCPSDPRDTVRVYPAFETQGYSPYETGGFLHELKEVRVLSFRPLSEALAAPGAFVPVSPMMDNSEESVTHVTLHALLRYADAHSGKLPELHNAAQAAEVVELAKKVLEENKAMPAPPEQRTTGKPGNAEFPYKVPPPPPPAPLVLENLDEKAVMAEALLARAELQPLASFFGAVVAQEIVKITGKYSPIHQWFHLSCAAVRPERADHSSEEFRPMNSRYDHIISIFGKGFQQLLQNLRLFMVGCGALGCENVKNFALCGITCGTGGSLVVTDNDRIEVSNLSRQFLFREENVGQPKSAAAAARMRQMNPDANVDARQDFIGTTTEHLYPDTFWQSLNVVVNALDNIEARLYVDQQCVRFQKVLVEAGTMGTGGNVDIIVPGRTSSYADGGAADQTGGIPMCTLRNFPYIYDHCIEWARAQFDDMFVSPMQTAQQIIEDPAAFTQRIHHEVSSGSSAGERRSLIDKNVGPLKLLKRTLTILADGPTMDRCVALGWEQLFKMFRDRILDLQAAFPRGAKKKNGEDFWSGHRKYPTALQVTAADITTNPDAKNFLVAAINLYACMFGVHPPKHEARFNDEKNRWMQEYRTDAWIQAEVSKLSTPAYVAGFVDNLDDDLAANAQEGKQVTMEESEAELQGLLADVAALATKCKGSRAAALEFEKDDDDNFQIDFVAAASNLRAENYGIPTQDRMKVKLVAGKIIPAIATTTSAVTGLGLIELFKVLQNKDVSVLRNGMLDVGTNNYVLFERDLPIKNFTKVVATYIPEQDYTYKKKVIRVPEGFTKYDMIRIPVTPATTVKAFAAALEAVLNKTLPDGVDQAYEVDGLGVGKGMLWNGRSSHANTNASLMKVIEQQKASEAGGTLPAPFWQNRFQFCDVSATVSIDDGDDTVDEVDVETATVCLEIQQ

[3] = molecular target: AMP-activated protein kinase, AMPK (Homo sapiens) (UniProt P54646+O43741+P54619+Q9UGJ0+Q9Y478+Q13131+Q9UGI9); experiment: AMP-dependent Kinase enzyme assay. An in vitro enzyme assay that detects ADP turnover that is directly proportional to AMPK activity. This uses naive AMPK that is activated during the assay with MK-8722; assay type: functional; conditions: 30 µM
[4] = molecular target: Sialic acid-binding Ig-like lectin 9 (Homo sapiens) (UniProt Q9Y336); experiment: Hs-Siglec9 ALPHAscreen SOP 20170721; conditions: 10 µM
Chain of Sialic acid-binding Ig-like lectin 9 (Homo sapiens) (Q9Y336 whole entry): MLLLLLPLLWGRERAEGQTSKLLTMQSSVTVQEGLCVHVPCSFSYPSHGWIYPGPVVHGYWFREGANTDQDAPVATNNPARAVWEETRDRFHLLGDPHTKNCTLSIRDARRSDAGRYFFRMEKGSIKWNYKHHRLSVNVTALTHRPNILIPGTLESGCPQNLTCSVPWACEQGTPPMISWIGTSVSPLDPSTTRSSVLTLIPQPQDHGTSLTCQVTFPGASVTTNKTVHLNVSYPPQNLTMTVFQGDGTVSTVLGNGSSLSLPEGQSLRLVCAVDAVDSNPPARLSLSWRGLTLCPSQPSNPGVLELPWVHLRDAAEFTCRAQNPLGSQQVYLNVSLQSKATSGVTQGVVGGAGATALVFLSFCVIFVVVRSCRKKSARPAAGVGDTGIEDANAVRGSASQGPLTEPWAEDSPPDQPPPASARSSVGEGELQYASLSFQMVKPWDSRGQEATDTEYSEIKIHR

Trypanosoma cruzi = experiment: Trypanosoma cruzi phosphomannomutase and mannose-1-phosphate guanylyltransferase assay; assay type: functional; conditions: 10 µM
[5] = molecular target: T2, Arginase-2, mitochondrial (Homo sapiens) (UniProt P78540); experiment: in vitro enzyme assay to detect the production of urea directly proportional to the activity of Arginase II; assay type: functional; conditions: 33.3 µM; note: in the data most compounds retested in dose-response had high values
T2 sequence (whole entry): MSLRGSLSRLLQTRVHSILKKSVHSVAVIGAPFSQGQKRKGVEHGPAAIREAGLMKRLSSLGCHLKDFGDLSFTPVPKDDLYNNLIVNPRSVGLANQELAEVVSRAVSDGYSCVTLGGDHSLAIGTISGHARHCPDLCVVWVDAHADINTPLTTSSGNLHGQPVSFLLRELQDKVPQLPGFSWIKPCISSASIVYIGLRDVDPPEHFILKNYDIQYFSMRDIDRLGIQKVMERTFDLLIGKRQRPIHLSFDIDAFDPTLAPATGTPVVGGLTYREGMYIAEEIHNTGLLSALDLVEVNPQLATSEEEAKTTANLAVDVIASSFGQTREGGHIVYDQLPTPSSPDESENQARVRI

[6] = molecular target: T3, Proteasome subunit beta (Trypanosoma cruzi) (UniProt O96673); experiment: Trypanosoma cruzi proteasome chymotrypsin-like activity (TcProtChymo) assay.; note: in the data most compounds retested in dose-response had high values; assay type: functional; conditions: 9.37 µM
T3 sequence (whole entry): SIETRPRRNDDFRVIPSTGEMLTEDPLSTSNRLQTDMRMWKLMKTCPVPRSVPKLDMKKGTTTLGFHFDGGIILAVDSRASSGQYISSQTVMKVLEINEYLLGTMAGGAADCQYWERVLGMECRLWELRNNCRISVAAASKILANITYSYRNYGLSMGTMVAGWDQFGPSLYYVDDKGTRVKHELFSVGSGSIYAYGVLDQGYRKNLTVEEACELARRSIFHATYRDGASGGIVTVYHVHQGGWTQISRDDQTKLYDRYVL

Homo sapiens = species on record: Homo sapiens; experiment: To identify inhibition of the IFN signalling (Jak-Stat) pathway via expression of an eGFP reporter gene under the control of an IFN-stimulated response element (ISRE) containing MxA promoter.; assay type: functional; conditions: 30 µM
[7] = molecular target: T4, Tyrosyl-tRNA synthetase, putative (Trypanosoma cruzi (strain CL Brener)) (UniProt Q4DSP6); experiment: Trypanosoma cruzi tyrosyl tRNA synthetase (TcYRS) _High Tyrosine SOP; assay type: functional; conditions: 30 µM; note: in the data most compounds retested in dose-response had high values
T4 sequence (whole entry): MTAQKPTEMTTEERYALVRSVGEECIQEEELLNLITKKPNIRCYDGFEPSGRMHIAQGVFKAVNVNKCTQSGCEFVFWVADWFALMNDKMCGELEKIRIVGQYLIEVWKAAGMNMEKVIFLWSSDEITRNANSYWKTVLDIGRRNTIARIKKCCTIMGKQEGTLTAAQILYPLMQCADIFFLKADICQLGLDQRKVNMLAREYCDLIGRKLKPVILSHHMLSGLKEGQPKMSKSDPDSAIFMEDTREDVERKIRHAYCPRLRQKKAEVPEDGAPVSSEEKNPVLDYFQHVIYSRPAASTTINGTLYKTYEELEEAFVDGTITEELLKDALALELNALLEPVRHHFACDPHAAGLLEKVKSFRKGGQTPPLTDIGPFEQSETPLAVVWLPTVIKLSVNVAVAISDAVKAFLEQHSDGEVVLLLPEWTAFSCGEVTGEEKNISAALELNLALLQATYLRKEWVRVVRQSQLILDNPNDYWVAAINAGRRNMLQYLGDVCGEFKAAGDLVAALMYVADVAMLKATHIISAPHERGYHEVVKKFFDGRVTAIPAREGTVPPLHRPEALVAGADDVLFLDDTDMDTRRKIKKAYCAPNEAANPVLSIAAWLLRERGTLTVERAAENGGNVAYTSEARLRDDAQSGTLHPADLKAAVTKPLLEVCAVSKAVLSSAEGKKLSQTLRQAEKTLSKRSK

[8] = molecular target: T4, Tyrosyl-tRNA synthetase, putative (Trypanosoma cruzi (strain CL Brener)); experiment: Trypanosoma cruzi tyrosyl tRNA synthetase (TcYRS) SOP; assay type: functional; conditions: 30 µM
[9] = molecular target: Chromo domain-containing protein 1 (Saccharomyces cerevisiae (strain ATCC 204508 / S288c) (Baker's yeast)) (UniProt P32657); experiment: ScCHD-1 Enzyme Inhibition Assay; assay type: functional; conditions: 30 µM; note: in the data most compounds retested in dose-response had high values
Chain of Chromo domain-containing protein 1 (Saccharomyces cerevisiae (strain ATCC 204508 / S288c) (Baker's yeast)) (P32657 whole entry, the tested form may be a part): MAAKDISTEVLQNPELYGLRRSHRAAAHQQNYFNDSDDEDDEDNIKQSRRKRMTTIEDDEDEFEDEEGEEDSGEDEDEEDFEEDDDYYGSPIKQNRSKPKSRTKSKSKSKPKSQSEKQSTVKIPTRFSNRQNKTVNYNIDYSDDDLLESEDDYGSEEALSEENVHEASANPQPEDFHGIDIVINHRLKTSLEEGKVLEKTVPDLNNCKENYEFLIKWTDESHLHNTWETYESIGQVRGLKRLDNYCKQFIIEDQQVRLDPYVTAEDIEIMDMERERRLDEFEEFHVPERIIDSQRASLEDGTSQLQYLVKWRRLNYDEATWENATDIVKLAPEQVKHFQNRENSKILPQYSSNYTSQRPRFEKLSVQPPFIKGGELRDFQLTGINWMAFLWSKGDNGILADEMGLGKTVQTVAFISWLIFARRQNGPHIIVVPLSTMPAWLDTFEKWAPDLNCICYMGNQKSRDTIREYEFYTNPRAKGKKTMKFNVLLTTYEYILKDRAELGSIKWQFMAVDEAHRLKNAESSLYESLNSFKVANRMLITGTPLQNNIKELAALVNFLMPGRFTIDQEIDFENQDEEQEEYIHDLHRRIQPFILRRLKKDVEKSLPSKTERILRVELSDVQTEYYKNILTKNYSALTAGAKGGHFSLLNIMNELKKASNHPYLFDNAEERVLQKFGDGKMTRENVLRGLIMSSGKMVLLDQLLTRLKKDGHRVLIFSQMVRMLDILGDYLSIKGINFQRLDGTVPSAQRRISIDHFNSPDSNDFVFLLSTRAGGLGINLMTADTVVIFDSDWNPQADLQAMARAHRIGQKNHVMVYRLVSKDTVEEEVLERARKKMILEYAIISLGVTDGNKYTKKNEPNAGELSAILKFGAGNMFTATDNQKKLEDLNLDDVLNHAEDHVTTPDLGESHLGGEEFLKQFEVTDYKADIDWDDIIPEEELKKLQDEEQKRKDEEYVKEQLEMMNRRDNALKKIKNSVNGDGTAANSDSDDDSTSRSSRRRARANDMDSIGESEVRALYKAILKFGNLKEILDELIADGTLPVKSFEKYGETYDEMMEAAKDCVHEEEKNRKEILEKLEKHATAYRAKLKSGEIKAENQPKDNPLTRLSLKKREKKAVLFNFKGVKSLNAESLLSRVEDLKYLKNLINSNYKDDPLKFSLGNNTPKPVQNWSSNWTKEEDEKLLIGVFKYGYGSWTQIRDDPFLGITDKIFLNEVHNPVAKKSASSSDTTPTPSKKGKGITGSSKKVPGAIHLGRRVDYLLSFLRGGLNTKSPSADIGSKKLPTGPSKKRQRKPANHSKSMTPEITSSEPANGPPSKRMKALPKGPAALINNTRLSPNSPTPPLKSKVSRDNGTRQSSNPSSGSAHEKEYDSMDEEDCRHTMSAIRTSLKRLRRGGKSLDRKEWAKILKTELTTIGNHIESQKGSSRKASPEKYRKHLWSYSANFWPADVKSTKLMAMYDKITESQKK

SMILES	Percent Effect [1] [%]	Percent Effect [2] [%]	Percent Effect [3] [%]	Percent Effect [4] [%]	Percent Effect (Trypanosoma cruzi) [%]	Percent Effect [5] [%]	Percent Effect [6] [%]	Percent Effect (Homo sapiens) [%]	Percent Effect [7] [%]	Percent Effect [8] [%]	Percent Effect [9] [%]
CCC(CC)c1cc(C(=O)N2CCCC(n3cncn3)C2)on1 (stereo unspecified)	-2.21	-1.39	-4.63	9.13	3.6	22.5	11.9	-8.85	1.05	5.13	0.586
O=C(NCCCOCC1CC1)Nc1cccnc1N1CCOCC1	-3.08	2.7	-5.79	0.4	-5.27	-1.67	21.1	10.8	-21.8	3.66	14.9
Cc1nn(C)c(N2CCOCC2)c1CNCc1ccc(Cl)s1	-3.24	10.4	2.59	-1.94	2.06	1.9	9.62	11.3	11.4	25.9	-8.79
CCN(CC1CN(Cc2ncc[nH]2)CCO1)c1cccnn1 (stereo unspecified)	-4.66	8	-8.56	6.93	1.46	5.21	16.2	6.04	4.92	8.64	-4.63
Cc1nnc(NCc2cccnc2N(C)C)c(C#N)c1C	-0.868	-5.41	-22.1	9.49	2.88	-4.25	-2.87	6.79	2.97	6.1	0.273
CCc1nsc(NC2CCCn3nc(COC)nc32)n1 (stereo unspecified)	-4.32	13.3	-5.77	21.4	4.77	16.7	9.94	7.13	3.83	13.6	-6.59
CN(Cc1ccc2c(c1)OCCO2)C(=O)NCCc1cnn(C)c1	-2.93	18.9	-2.51	14.3	-10.3	0.554	14.5	18	2.97	-1.22	-6.78
Cc1cc(NC(=O)Cn2cc(C#N)c(=O)c3cc(Br)ccc32)no1	-5.99	-45.3	-1.25	3.63	-1.27	-9.9	13.8	19.5	-14.8	-60.5	80.7
Cc1cc(C)c(CNC(=O)NCC(c2ccccc2)N(C)C)c(=O)[nH]1 (stereo unspecified)	-3.19	-2.63	-5.47	13.4	2.52	1.08	-0.592	4	7.39	18.5	-3.01
Cc1cc(NC(=O)CN2CCN(c3nccs3)C(C)C2)n(C)n1 (stereo unspecified)	-1.17	-2.7	-3.28	12	0.279	0.924	4.49	-4.36	1.98	3.66	10.5
Cc1ccccc1CN1CCC2(COCc3cnc(N(C)C)nc32)C1 (stereo unspecified)	-1.75	2.74	-2.35	15.2	8.73	-2	8.65	19.6	9.38	13.6	-2.3
